Where “and” joins values, the source holds several entries; their conditions need not be identical. Equal entries are not always repeated. Where a structure was tested more than once in an assay, its records may differ in their call. Calls of active or inactive are those of the source. How the source made its calls: active means hit-call score of the fitted dose curve at least 0.9, where 1 is the maximum; inactive means score below 0.9.
Columns and labels:
[1] = read-out: Plasminogen activator inhibitor-1 (PAI1), SERPINE1 (gene 5054); assay: BSK_MyoF_PAI1: BioMAP Diversity Plus: MyoF Assay for Plasminogen activator inhibitor-1 (PAI1) Biomarker Activity (AID 2284256); conditions: primary human lung fibroblasts
How it was run: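 Human lung fibroblasts (MyoF system) were exposed to test chemicals for 24 h, then PAI-1 was quantified by ELISA. Activity was fitted in the positive (signal-gain) direction relative to DMSO vehicle as baseline.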

[2] = read-out: Interleukin-8 (IL8), CXCL8 (gene 3576); assay: BSK_MyoF_IL8: BioMAP Diversity Plus: MyoF Assay for Interleukin-8 (IL8) Biomarker Activity (AID 2284261); conditions: primary human lung fibroblasts
How it was run: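 IL-8 quantified by ELISA after 24 h compound exposure of primary human lung fibroblasts. SRB staining of parallel cultures flagged cytotoxicity; DMSO served as baseline.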

Decorin, DCN (gene 1634) = assay: BSK_MyoF_Decorin: BioMAP Diversity Plus: MyoF Assay for Decorin Biomarker Activity (AID 2284265); conditions: primary human lung fibroblasts
How it was run: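 Decorin protein was quantified by ELISA 24 h after chemical addition to primary human lung fibroblasts and analysed as increase over DMSO. Cytotoxicity was tracked in parallel cultures by SRB total-protein staining read at 560 nm.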

[3] = BSK_MyoF_SRB: Viability Assessment in the BioMAP Diversity Plus: MyoF Assay (AID 2284267); conditions: primary human lung fibroblasts;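 further: total protein by SRB absorbance in parallel cultures as cytotoxicity measure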
How it was run: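 Read-out is SRB absorbance at 560 nm, reflecting total protein in parallel lung fibroblast cultures harvested 24 h after compound addition. Cells were TCA-fixed (10%) and stained with 0.1% SRB; activity is referenced to DMSO.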

[4] = read-out: Matrix Metallopeptidase 1 (MMP1), MMP1 (gene 4312); assay: BSK_MyoF_MMP1: BioMAP Diversity Plus: MyoF Assay for Matrix Metallopeptidase 1 (MMP1) Biomarker Activity (AID 2284268); conditions: primary human lung fibroblasts
How it was run: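 Human lung fibroblasts (MyoF system) exposed to chemical for 24 h in 96-well format; MMP1 biomarker quantified by ELISA, with activity fitted in the positive direction relative to DMSO baseline.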

[5] = read-out: TIMP metallopeptidase inhibitor 1 (TIMP1), TIMP1 (gene 7076); assay: BSK_MyoF_TIMP1: BioMAP Diversity Plus: MyoF Assay for TIMP metallopeptidase inhibitor 1 (TIMP1) Biomarker Activity (AID 2284269); conditions: primary human lung fibroblasts
How it was run: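 ELISA read-out of TIMP-1 from primary human lung fibroblast cultures 24 h after compound dosing; gain of signal relative to DMSO vehicle baseline defines activity.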

[6] = read-out: Plasminogen activator inhibitor-1 (PAI1), SERPINE1 (gene 5054); assay: BSK_KF3CT_PAI1: BioMAP Diversity Plus: KF3CT Assay for Plasminogen activator inhibitor-1 (PAI1) Biomarker Activity (AID 2284252); conditions: primary human keratinocytes with fibroblasts
How it was run: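 ELISA read-out of PAI-1 taken 24 h after chemical treatment of a human skin primary co-culture of keratinocytes and foreskin fibroblasts. Increases over DMSO-treated wells defined activity.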

[7] = read-out: Interleukin-8 (IL8), CXCL8 (gene 3576); assay: BSK_KF3CT_IL8: BioMAP Diversity Plus: KF3CT Assay for Interleukin-8 (IL8) Biomarker Activity (AID 2284254); conditions: primary human keratinocytes with fibroblasts
How it was run: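 IL-8 by ELISA in primary human skin co-culture (keratinocytes plus fibroblasts) 24 h post-dose, DMSO as baseline. Cytotoxicity assessed in parallel by sulforhodamine B total-protein staining.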

[8] = read-out: Intercellular Adhesion Molecule 1 (ICAM1), ICAM1 (gene 3383); assay: BSK_BE3C_ICAM1: BioMAP Diversity Plus: BE3C Assay for Intercellular Adhesion Molecule 1 (ICAM1) Biomarker Activity (AID 2284278); conditions: primary human bronchial epithelial cells
How it was run: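 Human primary bronchial epithelial cultures; compound added; 24 h incubation; cell-surface ICAM-1 measured by ELISA; signal increase fitted relative to DMSO negative control.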

[9] = read-out: Interferon-inducible T-cell alpha chemoattractant (ITAC), CXCL11 (gene 6373); assay: BSK_BE3C_ITAC: BioMAP Diversity Plus: BE3C Assay for Interferon-inducible T-cell alpha chemoattractant (ITAC) Biomarker Activity (AID 2284279); conditions: primary human bronchial epithelial cells
Protocol: BSK_BE3C is a cell-based, multiplexed-readout assay that uses bronchial epithelial cell, a human lung primary cell, with measurements taken at 24 hours after chemical dosing in a 96-well plate.BSK_BE3C_ITAC is an assay component measured in the BSK_BE3C assay. It measures I-TAC antibody related to regulation of gene expression using ELISA technology.Data from the assay component BSK_BE3C_ITAC was analyzed at the endpoint, BSK_BE3C_ITAC, in the positive analysis fitting direction relative to DMSO as the negative control and baseline of activity. Using a type of binding reporter, gain or loss-of-signal activity can be used to understand protein changes. To generalize the intended target to other relatable targets, this assay endpoint is annotated to the 'cytokine' intended target family, where the subfamily is 'chemotactic factor'.
The levels of cell surface (or secreted, indicated by the prefix "s") biomarker endpoints were measured by ELISA. Overt cytotoxicity to cells in confluent adherent cultures (all systems other than the BT system) was assessed by measuring total protein levels using sulforhodamine B (SRB) staining in parallel cultures at the time of biomarker measurements, indicated as SRB endpoints. For proliferation assays for adherent cell types, individual cell types are cultured at sub-confluence and relative cell numbers quantified by SRB staining at time points optimized for each system (48 h: 3C and CASM3C systems; 72 h: BT and HDF3CGF systems; 96 h: SAg system). SRB was performed by staining cells with 0.1% SRB after fixation with 10% TCA and reading wells at 560 nm.Viability and proliferation of PBMC (T cells) was quantified by Alamar Blue reduction for the SAg and BT systems. For PBMC viability (referred to as PBMC Cytotoxicity within the assay endpoint names), cells were plated (75,000/well in a 96-well plate) and then chemical samples added for 1 h before addition of activators, SEB and TSST-1 (20 ng/mL final concentration each). Cells were incubated for 90 h. Then, Alamar Blue (20 uL/well) (Invitrogen, Cat DAL1100) was added for 6 h, and the plates were read with a fluorescence microplate reader at 546/580 nm (excitation/emission). For PBMC proliferation, cells were plated and activated as above but incubated for only 16 h prior to addition of Alamar Blue. Plates were read after 6 h.

Measured: AC50

COc1cc(Cl)c(OC)cc1N
inactive: [1] | [2] | Decorin, DCN (gene 1634) | [3] | [4] | [5]

CCCCOC(=O)CCCCCCCC(=O)OCCCC
inactive: [1] | [2] | Decorin, DCN (gene 1634) | [3] | [4] | [5]

c1ccc2cc(Nc3ccc(Nc4ccc5ccccc5c4)cc3)ccc2c1
inactive: [1] | [2] | Decorin, DCN (gene 1634) | [3] | [4] | [5]

CC(C)(N=C=O)c1cccc(C(C)(C)N=C=O)c1
inactive: [1] | [2] | Decorin, DCN (gene 1634) | [3] | [4] | [5]

O=C(Nc1ccc2c(O)c(N=Nc3ccc(N=Nc4ccc(S(=O)(=O)O)cc4)cc3)c(S(=O)(=O)O)cc2c1)c1ccccc1
inactive: [6] | [7] | [8]
active: [9] 30.4 µM and 20 µM

CCCCCCC(CO)CCCC (stereo unspecified)
inactive: [8] | [9]
active: [6] 32.7 µM and 31 µM | [7] 28.9 µM and 32.5 µM | [8] 20 µM

CC1(C)CCC[C@]2(C)[C@H]3CCO[C@]3(C)CC[C@@H]12
active: [6] 34.7 µM and 34.6 µM | [7] 36.8 µM and 31.3 µM
inactive: [8] | [9]

CCCCCCCCCCCCCCCC(=O)OC/C=C(C)/C=C/C=C(C)/C=C/C1=C(C)CCCC1(C)C
inactive: [1] | [2] | Decorin, DCN (gene 1634) | [3] | [4] | [5]

Oc1c(Cl)cc(Cl)c(Cl)c1Cc1c(O)c(Cl)cc(Cl)c1Cl
active: [1] 0.83 µM | [2] 13 µM | [3] 5.13 µM | [4] 0.198 µM | [5] 1.07 µM
inactive: Decorin, DCN (gene 1634)

c1ccc(Oc2ccccc2)cc1
inactive: [1] | [2] | Decorin, DCN (gene 1634) | [3] | [4] | [5]

C=C(C)C(=O)OCCOCCOCCOC(=O)C(=C)C
inactive: [1] | [2] | Decorin, DCN (gene 1634) | [3] | [4] | [5]

CC(CN=Cc1ccccc1O)N=Cc1ccccc1O (stereo unspecified)
inactive: [6] | [7] | [8] | [9]

CCCCN(CCCC)C(=O)N(CCCC)CCCC
inactive: [2] | Decorin, DCN (gene 1634)
active: [1] 10.7 µM | [3] 11 µM | [4] 7.64 µM | [5] 9.42 µM

C=C(C)C(=O)OCCOCCOCCOCCOC(=O)C(=C)C
inactive: [1] | [2] | Decorin, DCN (gene 1634) | [3] | [4] | [5]

C[C@@H]1CCN(C(=O)[C@H](CCCN=C(N)N)NS(=O)(=O)c2cccc3c2NC[C@H](C)C3)[C@@H](C(=O)O)C1
inactive: [1] | [2] | Decorin, DCN (gene 1634) | [3] | [4] | [5]

CC(C=O)Cc1ccc(C(C)(C)C)cc1 (stereo unspecified)
inactive: [1] | [2] | Decorin, DCN (gene 1634) | [3] | [4] | [5]

C=CC(C)(O)CCC=C(C)C (stereo unspecified)
inactive: [6] | [7] | [8] | [9]

O=CN1CCOCC1
inactive: [6] | [7] | [8] | [9]

CCOC(=O)C(C#N)=C(c1ccccc1)c1ccccc1
inactive: [6] | [7] | [8] | [9]

CN(C)C(=O)Nc1ccc(Oc2ccc(Cl)cc2)cc1
inactive: [2] | Decorin, DCN (gene 1634) | [3] | [4] | [5]
active: [1] 0.016 µM

c1ccc(CCc2ccccc2)cc1
inactive: [2] | [4]
active: [1] 35.2 µM | Decorin, DCN (gene 1634) 26.8 µM | [3] 37.2 µM | [5] 30.2 µM

O=C1OC[C@H](Cc2cccc(O)c2)[C@H]1Cc1cccc(O)c1
inactive: [1] | [2] | Decorin, DCN (gene 1634) | [3] | [4] | [5]

O=C1OC2(c3ccccc31)c1ccc(O)c(Br)c1Oc1c2ccc(O)c1Br
active: [1] 9.25 µM
inactive: [2] | Decorin, DCN (gene 1634) | [3] | [4] | [5]

CN(C)C(=S)SC(=S)N(C)C
inactive: [2] | Decorin, DCN (gene 1634) | [3] | [5]
active: [1] 3.95 µM | [4] 29.4 µM

From PubChem BioAssay (EPA / NIEHS)
